The text below walks through data of ChEMBL document CHEMBL3988442, “University of Dundee, Small-Polar-MMV Screening Library” (2021).

The target of the assay is Shiga toxin 2 (Escherichia coli O157:H7) (UniProt P09385+P09386). Description: E. coli 0.157:H7 Shiga Toxin SOP - stx2 screening assay. It counts as functional. Also noted: scale not given: direction of the effect not stated beside the values. The settings on record: 30 µM.
For the compound `CO[C@H]1CN(C(=O)c2ccccn2)[C@@H]2CCCO[C@H]12`, the Percent Effect was 0.669%.
Next, `O=C1NCC2(CCCN(CCc3ccccc3)C2)Oc2ccccc21` (stereo not given): -68.8%.
Turning to `CN(Cc1nc(N)c2ccccc2n1)C1CCCN(c2cccnn2)C1` (stereo not given), the Percent Effect is -28.7%.
With `CC(=O)c1ccc(N2CCCC(CO)(CCOc3ccccc3)C2)nc1` (stereo not given), the Percent Effect was -9.89%.
Next, `Cc1cccc(N2CC[C@@H]3CN(C(=O)c4ccco4)CCO[C@@H]3C2)n1`: 1.6%; `Cc1ccc(F)cc1NC(=O)NCC(C)N1CCOCC1` (stereo not given): -35%; `CC(NCc1c(C(C)C)nn(C)c1N1CCOCC1)C(N)=O` (stereo not given): -49.6%.
Under `CC(C)c1cc(N2CCC(CCC(=O)NC3CC3)CC2)n2nccc2n1` stands -4.79%.
For `Cc1nc(C(C)(C)NC(=O)Nc2cccc(C#N)c2)no1`, the Percent Effect was -19.6%.
Under `CCC(=O)N1CCC(c2nnc(Cn3cncn3)n2C2CC2)CC1` stands -2.15%.
Regarding `CCN1CCN(c2ccc(CNC(=O)c3ccc(Cl)o3)cn2)CC1`, the Percent Effect is -41.7%.
Take `Cc1cc(CN(C)C(=O)c2cc3c([nH]c2=O)CCCC3=O)no1`: the Percent Effect was 20.8%.
Under `CC(NC(=O)NCCCn1ccnc1)c1ccc2c(c1)CCC(=O)N2` (stereo not given) stands -22.9%.
Under `CCCn1c(C)cc(C(=O)CN2C(=O)c3ccccc3CS2(=O)=O)c1C` stands -23.8%; under `Cc1cnccc1N1CCCN(C(=O)CCCc2cn[nH]c2)CC1`, -13.3%.
Under `CCc1ccc(C(=O)N2CCN(CCS(C)(=O)=O)CC2)o1` stands 24.9%.
In the case of `CCc1nc(C2CCCN2C(=O)c2nccnc2N)no1` (stereo not given), the Percent Effect is 8.58%.
For the compound `O=C(CCN1CCCC1=O)NCc1cccnc1Oc1ccccc1`, the Percent Effect stood at 8.3%.
As to `CCN(c1ccc(C(=O)NCCCN2CCOCC2)cc1)S(=O)(=O)CC`, the Percent Effect is -48.2%.
In the case of `Cc1ccc(CC(=O)N2CCOC(c3nc(C)n[nH]3)C2)cn1` (stereo not given), the Percent Effect was 0.301%.
Under `Cc1nc(C2CCCN(C(=O)c3cccc4c3OCO4)C2)no1` (stereo not given) stands -12.6%.
Under `OC(CN(Cc1ccccc1)Cc1ccncc1)c1cccs1` (stereo not given) stands 4.51%.
Under `Cc1noc(C)c1C(=O)NCC(O)c1ccc(F)cc1F` (stereo not given) stands 20.4%; under `CC(C)Oc1cccc(C(O)CNC(=O)CCc2ccncc2)c1` (stereo not given), -21.1%; under `COc1cc(C)sc1C(=O)N1CC(c2cccnc2)C1`, 12.6%.
On to `COc1ccc(-c2cc(C3CCCCCN3S(=O)(=O)N(C)C)on2)cc1` (stereo not given), for which the Percent Effect was -17.1%.
Under `CCc1ncncc1C(=O)N1CCCN(Cc2ccc(C)cc2)CC1` stands 16.1%; under `COCCN1C[C@@H]2CN(c3ncccn3)C[C@@H]2C1=O`, -15.3%.
With `Cc1cc(C)n2cc(CN3CCCC3Cn3nc(C)nc3C)nc2n1` (stereo not given), the Percent Effect is 5.36%.
Under `Cn1c(Cn2ccnc2)nnc1C1CCN(C(=O)C2(C)CC2)CC1` stands -12.1%.
Next, `O=C(c1cc(F)ccc1F)C1CCN(C(=O)c2ccccn2)CC1`: 18.1%; `O=C(C1=CCCC1)N1CCO[C@H]2[C@@H](OCC3CC3)CC[C@@H]21`: -28.7%.
As to `CC(C)n1ccnc1CN1CCCN(C(=O)CC2C=CCC2)CC1` (stereo not given), the Percent Effect is -0.917%.
On to `COC(=O)c1cccn1C1CCN(C(=O)c2cc(F)ccc2F)CC1`, for which the Percent Effect is 19.6%.
Next, `c1ccc(-c2nc(CNC3CCc4ncnn4C3)co2)cc1` (stereo not given): -10.8%.
Next, `O=C1OC2(CCN(C3CCCOC3)CC2)CN1CCc1ccccc1` (stereo not given): -27.2%; `Cn1ccnc1CN1CCN(Cc2cc(C#N)ccc2F)CC1`: 17.6%; `CN(C)C(CNS(=O)(=O)c1ccc(F)cc1F)c1cccn1C` (stereo not given): -2.1%.
Under `Cc1cc(C)n(C2CCCN(C(=O)c3cc(C4CC4)on3)C2)n1` (stereo not given) stands -32.5%; under `CNc1nc2c(s1)C(=O)CN(C(=O)NCc1ccccc1)C2`, -6.79%.
